Reference: PubChem BioAssay (NCI)
About 83,000 compounds went through this panel and 20% of them were active in at least one assay; those are over-represented in the sample as a whole.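 48-hour exposure, single concentration, 96-well plates; percent growth endpoint where 0 means no net growth. Active: below 10.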 A number with no mark means an inactive call. Active and inactive are the calls of the source.

Tests used:
Test in all cases: NCI-60 one-dose screen, 48 h (100 = growth as untreated, 0 = no growth, -100 = all killed)
Details in all cases: 10 µM unless noted
[1] = system: SR leukemia
[2] = system: RPMI-8226 leukemia
[3] = system: OVCAR-8 ovarian
[4] = system: OVCAR-5 ovarian
[5] = system: SK-OV-3 ovarian
[6] = system: IGROV1 ovarian
[7] = system: OVCAR-3 ovarian
[8] = system: HS 578T breast
[9] = system: NCI/ADR-RES ovarian
[10] = system: T-47D breast
[11] = system: BT-549 breast
[12] = system: MDA-MB-435 melanoma
[13] = system: SW-620 colon
[14] = system: MCF7 breast
[15] = system: HCT-116 colon
[16] = system: HCC-2998 colon
[17] = system: KM12 colon
[18] = system: OVCAR-4 ovarian

Row | Structure (SMILES) | growth [1] | growth [2] | growth [3] | growth [4] | growth [5] | growth [6] | growth [7] | growth [8] | growth [9] | growth [10] | growth [11] | growth [12] | growth [13] | growth [14] | growth [15] | growth [16] | growth [17] | growth [18]
1 | Nc1nc(-c2ccccc2)cs1 | 94.5% | 109% | 100% | 98.7% | 99.4% | 113% | 102% | 104% | 110% | 96.7% | 116% | 107% | 108% | 94.4% | 94.8% | 104% | 106% | –
2 | O=C1Nc2cc(Cl)ccc2Oc2cc(Oc3ccccc3)ccc21 | 20.7% | – | 88% | 83% | – | 63.3% | 27.6% | 43.3% | 18.9% | 48.5% | 56.4% | -3.81% (active) | 16.6% | 29% | 27.8% | 60.6% | 20% | 71.5%
3 | c1cncc(CNc2ccccc2-c2nnc(Nc3ccc4c(c3)OCCO4)o2)c1 | 14.1% | – | 27.1% | 43.9% | -4.48% (active) | 40.9% | -50.3% (active) | 77.9% | 6.09% (active) | 73.6% | 16.6% | -20.3% (active) | 23.2% | 20.9% | 9.5% (active) | 9.58% (active) | 3.03% (active) | 44%
4 | CCC#CC[C@H]1C/C=C2/C(=O)C=C[C@@H]2C/C=C\CCCC(=O)O1 | 5.38% (active) | 4.15% (active) | 13.6% | 18.4% | 26.5% | 7.74% (active) | 6.81% (active) | 40.2% | 22.7% | 24.1% | 0.46% (active) | -0.679% (active) | 0.0835% (active) | 18.3% | -70.9% (active) | -67% (active) | -48.8% (active) | –
5 | CC1=NN2C(=NC3=C(CCC/C3=C\c3ccc(Cl)cc3)C2c2ccc(Cl)cc2)S1 (centres undefined) | 64.5% | -18.4% (active) | 90.2% | 103% | – | 103% | 108% | 101% | 106% | 89.1% | 97.9% | 45.8% | 97.3% | 24.2% | -37.2% (active) | 80.6% | 77.2% | –
6 | COc1ccc(C2=CC(c3ccc(Oc4ccnc5cc(Cl)ccc45)c(OC)c3)c3c(nc(OC)[nH]c3=O)N2)cc1 (centres undefined) | 13.4% | 28.8% | – | 115% | 102% | 86.6% | 58% | 97.1% | 71.1% | 53.8% | 39.5% | 71.3% | 50.2% | 35.7% | 35.8% | 84.3% | 65.5% | 63.9%
7 | CC(C)CCN(CCCNc1c2c(nc3ccccc13)CCCC2)CCC(C)C | – | 56.4% | 91.1% | 83.6% | 94.3% | 81.8% | 93.9% | 87.6% | 87.8% | 98.8% | 91.3% | 89.3% | 79.9% | 69.9% | 63.7% | 69.7% | 105% | 66.3%
8 | COc1ccc(/C=C/C(=O)c2ccc(B(O)O)cc2)cc1O | – | 6.12% (active) | 89.9% | 88.2% | 82.7% | 56.2% | 58.5% | 70.7% | 92.3% | 79.2% | 64.8% | 3.03% (active) | 28.5% | 20.2% | 1.46% (active) | 49.8% | 9.39% (active) | 114%
9 | Cc1c(C(=O)NCc2ccccc2)[n+](=O)c2cc(F)ccc2n1[O-] | – | 64.1% | 116% | 103% | 109% | -26.7% (active) | 93.2% | 148% | 105% | 107% | 121% | 93.5% | 107% | 97.1% | 97.9% | 88.4% | 111% | 98%
10 | CN(C)C1CCC(NC2=CC(=O)C=CC2=O)CC1 (centres undefined) | – | 111% | 113% | 118% | 119% | 105% | 116% | 108% | 111% | 110% | 114% | 114% | 117% | 97.9% | 5.98% (active) | 126% | 108% | 111%
11 | O=C(/C=C/c1ccccc1)n1c(-c2ccc(Cl)cc2)nc2ccccc21 | – | -31.1% (active) | -31.3% (active) | -48.1% (active) | 24% | 10.4% | -57.2% (active) | 20% | 10.8% | -4.25% (active) | -50.5% (active) | -44.3% (active) | -55.1% (active) | 10.3% | -71.5% (active) | 5.08% (active) | -62.9% (active) | 30%
12 | CCCCCCC[C@@H](O)CC(=O)N[C@H](CCCCN)C(=O)N[C@H](Cc1c[nH]c2ccccc12)C(=O)NC(CCCCN)C(=O)N[C@H](CC(C)C)C(=O)N[C@H](Cc1ccccc1)C(=O)N[C@H](CCCCN)C(=O)N[C@H](CCCCN)C(=O)N[C@H](CC(C)C)C(=O)N1CCCC1C(=O)N[C@H](CCCCN)C(=O)N[C@H](Cc1ccccc1)C(=O)N[C@H](CC(C)C)C(=O)N[C@H](Cc1c[nH]cn1)C(=O)N[C@H](CC(C)C)C(=O)N[C@H](C)C(=O)N[C@H](CCCCN)C(=O)N[C@H](CCCCN)C(=O)N[C@H](Cc1ccccc1)C(=O)O (some centres undefined) | -13.1% (active) | – | -11.1% (active) | -63% (active) | -62.8% (active) | -29.4% (active) | -41.3% (active) | -42.4% (active) | -23.6% (active) | -39.9% (active) | -43% (active) | -38.7% (active) | -52.2% (active) | -23.8% (active) | -35.7% (active) | -49.2% (active) | -63% (active) | –
13 | Nc1c(C(=O)Nc2cccc(C(F)(F)F)c2)sc2nc3c(cc12)CCCCCC3 | 21.1% | – | -37.4% (active) | 12.8% | 2.08% (active) | 14.6% | 0.0711% (active) | 29.5% | 12% | -7% (active) | 59.6% | 31% | 46% | 20.4% | -18.1% (active) | 37.1% | 30.1% | –
14 | Nc1c(C(=O)Nc2c(Cl)cccc2Cl)sc2nc3c(cc12)CCCCC3 | 16.7% | – | 51.8% | 79.8% | 56.6% | 73% | 52.8% | 59% | – | 57.7% | 52.6% | 9.69% (active) | 46.1% | 18.4% | 62.3% | – | 53.6% | –
15 | CN(C)c1nc(N)c(N=O)c(N)n1 | – | 110% | 114% | 111% | 99.2% | 110% | 101% | 106% | 122% | 104% | 115% | 110% | 108% | 102% | 105% | 113% | 108% | 108%
16 | CN1C(=O)[C@H]2c3c1cccc3[C@@]13NC(=O)O[C@H]1[C@H](CCC3(C)C)C2(C)C | – | 97% | 96.1% | 101% | 120% | 107% | 103% | 89.1% | 98.8% | 87.8% | 102% | 102% | 114% | 99.7% | 103% | 106% | 103% | 99%
17 | CCC(=O)Oc1ccc2c(c1)CC[C@@H]1[C@@H]2CC[C@]2(C)C[C@H](OC(=O)CC)C[C@@H]12 | – | 67% | 87.9% | 98.4% | 56% | 77.6% | 68.8% | 59.7% | 54.2% | 83.7% | 60.1% | 0.38% (active) | 48.2% | 68.5% | 50.5% | 85% | 53.5% | 79%
18 | Cn1c(-c2nonc2NC(=O)c2ccc(F)cc2)nc2ccccc21 | – | 106% | 96.6% | 117% | 111% | 104% | 119% | 110% | 106% | 96.5% | 109% | 107% | 105% | 89.1% | 106% | 100% | 103% | 114%
